The values that follow come from PubChem BioAssay (NCATS).

Values joined by “and” are separate entries in the source; they are usually repeats but may differ in a detail not shown here. Equal entries are not always repeated. Records with an inconclusive call do not appear. Active and inactive are the calls of the source. Unless noted, calls follow the shape of the dose curve; as a rule, active = well fitted curve in the direction sought with a large enough effect; inconclusive = small, poorly fitted or top-dose-only effect, or another doubt; inactive = no such curve, though single readings can be large; an effect the other way counts as inactive or inconclusive.

In assay [1] the target is Peroxisome proliferator-activated receptor alpha (Homo sapiens) (UniProt Q07869). Description: qHTS assay for small molecule agonists of the peroxisome proliferator-activated receptor alpha (PPARalpha) signaling pathway (AID 651778). Also: % of control where 0% means no effect. The note with it: PathHunter PPARalpha complementation, chemiluminescence, 6 h; stronger effect = higher value. The essentials: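 Enzyme-fragment complementation assay in which ligand-bound PPARalpha translocates and forms an active enzyme that generates chemiluminescence. Cells were plated overnight, exposed to compound for 6 hr at 37 C, and then given detection reagent for 60 min at room temperature.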
(In general: In qHTS, concentration-response curves come from the screen itself.)

Assay [2] can be described thus: qHTS assay for small molecule agonists of the antioxidant response element (ARE) signaling pathway measured by Nrf2-dependant transcriptional activity (AID 720636; active = well fitted curve in the direction sought with a large enough effect in the repeat runs; an effect the other way counts as inactive or inconclusive;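 also: HepG2 cells with an ARE-driven luciferase reporter; % of control where 0% means no effect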). The note with it: ARE-luc HepG2, Nrf2 luciferase reporter, 16 h; series mostly up to 92.4 µM. Summed up:
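We exposed ARE-luc HepG2 cells, seeded in assay medium with 1% dialyzed FBS and allowed 6 hr to adhere, to test compounds overnight (16 hr, 37 C) before measuring luciferase with ONE-Glo.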

Assay [3] in a line: qHTS assay for small molecule antagonists of the retinoid-related orphan receptor gamma (ROR-gamma) signaling pathway - cell viability counter screen (AID 720652; active = well fitted curve in the direction sought with a large enough effect in the repeat runs; an effect the other way counts as inactive or inconclusive;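 also: compound exposure lasted 16 hr before ATP read; % is scaled to controls: 0 for no effect and ±100 for the full control effect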). The note with it: RORgamma reporter cell line viability counter screen; series mostly up to 92.2 µM. The essentials:
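Luminescence from CellTiter-Glo after 30 min at room temperature reported cellular ATP as the cytotoxicity measure. Cells were the CHO reporter line with doxycycline-induced ROR-gamma expression, exposed to compound for 16 hr at 37 C.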

Assay [4] is described as follows: qHTS assay for small molecule agonists of the antioxidant response element (ARE) signaling pathway measured by Nrf2-dependant transcriptional activity - cell viability counter screen (AID 720653; active = well fitted curve in the direction sought with a large enough effect in the repeat runs; an effect the other way counts as inactive or inconclusive; also: potency is read from the fitted curve at half-maximal effect; as to max response: % is scaled to controls: 0 for no effect and ±100 for the full control effect). The note with it: ARE-bla HepG2 viability, CellTiter-Glo ATP luminescence, 16 h; max response: stronger effect = lower value. The essentials:
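ARE-bla HepG2 cells treated with compounds for 16 h at 37C; this counter screen measures viability as intracellular ATP by CellTiter-Glo luminescence after 30 min at room temperature.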

Assay [5] is described as follows: qHTS Assay for Identifying Gametocytocidal Compounds (AID 743244).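 Also: % is scaled to controls: 0 for no effect and ±100 for the full control effect; actives lower the fluorescent signal which means gametocytes are killed.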 The note with it: P. falciparum 3D7 stage III-V gametocytes, alamarBlue, 72 h; max response: stronger effect = lower value. The essentials: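 Viability read-out was resazurin reduction (alamarBlue, 24 h) measured at Ex 525/Em 598 nm. Beforehand, late-stage (III-V) 3D7 P. falciparum gametocytes at 20,000 cells/well were incubated with compound 72 h at 37C under 5% CO2.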

Assay [6] can be described thus: qHTS assay for cell viability of HEK293 cells (AID 743288). Also: nearly all actives have a fitted effect of over 50% in size. Also: potency is read from the fitted curve at half-maximal effect. As to max response: % is scaled to controls: 0 for no effect and ±100 for the full control effect. The note with it: ATP luminescence (CellTiter-Glo), 18 h; max response: stronger effect = lower value. The essentials: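 The Tox21 protocol used parental HEK293 cells treated for 18 h at 37 C with compounds delivered by pintool; ATP-coupled luminescence after 30 min at room temperature gave viability.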
The nature of assay [7]: qHTS assay for cell viability of the p53RE-bla HCT-116 cell line (AID 743292). Also: nearly all actives have a fitted effect of over 55% in size. Also: potency is read from the fitted curve at half-maximal effect. The note with it: p53RE-bla HCT-116 viability, ATP luminescence, 16 h; series mostly up to 95 µM. The essentials: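 In this qHTS counter-screen, metabolically competent p53RE-bla HCT-116 cells were counted via their ATP content. Compounds were applied for 16 h at 37 C and luciferase-coupled luminescence was measured.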

Assay [8] in a line: qHTS profiling for inhibitors of Plasmodium falciparum (3D7) proliferation (AID 743322; call rule not given here;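 also: infected erythrocytes exposed to compound for 72 h before lysis; 100% = DMSO vehicle wells and 0% = 0.29 µM artemisinin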). The note with it: P. falciparum 3D7 proliferation; at 28.7 µM (top of the series) unless noted. Summed up:
(§1)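 Erythrocytes infected with P. falciparum (0.3% parasitemia, 2.5% hematocrit) incubated with compounds 72 h at 37 C, 5% CO2. Lysis with saponin/Triton buffer containing SYBR Green I, overnight at room temperature in the dark; DNA fluorescence (485/535 nm) normalised to 0.29 uM artemisinin and DMSO.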

A short description of assay [9]: qHTS profiling for inhibitors of Plasmodium falciparum (DD2) proliferation (AID 743323; call rule not given here). The note with it: lower = more inhibition; at 28.7 µM (top of the series) unless noted. The essentials: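 P. falciparum Dd2-infected erythrocytes (0.3% parasitemia, 2.5% hematocrit) exposed 72 h at 37 C, 5% CO2. Lysis with SYBR Green, overnight at room temperature, fluorescence 485/535 nm; normalized to 0.29 uM artemisinin and DMSO.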

Assay [10] is described as follows: qHTS profiling for inhibitors of Plasmodium falciparum (HB3) proliferation (AID 743324).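 Also: 100% = DMSO vehicle wells and 0% = artemisinin-treated control wells.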 The note with it: Plasmodium falciparum HB3 blood-stage proliferation; at 28.7 µM (top of the series) unless noted. The essentials:
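P. falciparum HB3 grown in erythrocytes (0.3% parasitemia, 2.5% hematocrit final) with compound for 72 h at 37 C, 5% CO2. Parasite DNA detected by SYBR Green after saponin/triton lysis overnight; normalized to 0.29 uM artemisinin and DMSO.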

Assay [11] in a line: qHTS profiling of the MIPE4 collection as inhibitors of Plasmodium falciparum (3D7) proliferation (AID 743344; call rule not given here;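 also: scaled between DMSO vehicle wells and 0.29 µM artemisinin as full inhibition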). The note with it: P. falciparum 3D7 in erythrocytes, SYBR Green DNA fluorescence, 72 h; at 28.5 µM (top of the series) unless noted. Summed up:
as §1

The target in assay [12] is Tyrosine-protein kinase Yes (Homo sapiens) (UniProt P07947). The assay is described as follows: qHTS for small molecule inhibitors of Yes1 kinase: Primary Screen (AID 686947). Also: nearly all actives have a fitted effect of over 60% in size. Also: potency is read from the fitted curve at half-maximal effect. The note with it: Yes1 kinase biochemical qHTS inhibition; series mostly up to 76.9 µM. The essentials: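 Yes1 (4 nM) preincubated 20 min with compound, then 60 min room-temperature reaction with 0.1 mM ATP and 0.3 mg/mL poly(E4Y) in pH 7.5 Tris, 10 mM MgCl2. ADP measured by ADP-Glo luminescence, normalised to enzyme/no-enzyme controls.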

Assay [13] deals with Nuclear receptor ROR-gamma (Homo sapiens) (UniProt P51449). Description: qHTS assay for small molecule antagonists of the retinoid-related orphan receptor gamma (ROR-gamma) signaling pathway (AID 651802).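 Also: luciferase reporter luminescence driven by ROR response element; % is scaled to controls: 0 for no effect and ±100 for the full control effect; nearly all actives have a fitted effect of over 60% in size.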 The note with it: ROR-gamma antagonist cell reporter assay; series mostly up to 92.2 µM. Summed up:
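CHO, TET-inducible ROR + RORE-LUC reporter, 1536-well qHTS. Compound pinned, doxycycline added, 16hr 37C/5% CO2. ONE-Glo, 30 min RT, luminescence; signal drop scored as antagonism.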

The target of assay [14] is Arylsulfatase A (Homo sapiens) (UniProt P15289). Description: qHTS screen for enhancers of Arylsulfatase A (ASA1): LOPAC Validation Assay (AID 720538). Also: 0% is about no effect. The note with it: ASA enzyme activity, LOPAC qHTS enhancer assay; series mostly up to 57.5 µM. The essentials:
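First, ASA-I179S fibroblasts from an MLD patient adhered for 6 hrs. Next, compounds were added for 48h. Then pNCS substrate (0.5mM final) with lysis buffer reacted 14h at room temperature before NaOH stop and fluorescence measurement.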

The nature of assay [15]: qHTS for compounds that reverse cellular toxicity of Amyloid beta (A-beta) peptide in yeast: LOPAC Validation Assay (AID 720559).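 Also: plate controls were DMSO for no effect and equimolar ferric chloride plus clioquinol rescue for full effect.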 The note with it: yeast expressing A-beta; series mostly up to 46.1 µM. Summed up:
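Activity is expressed relative to DMSO and an equimolar ferric chloride/clioquinol mix. Compounds were pinned into medium with A-beta-expressing yeast, grown 48 hr at 30 C, then read by absorbance at 600 nm.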

The nature of assay [16]: qHTS for Activators of Parkin Expression: LOPAC Validation Assay (NLuc Reporter) (AID 720572;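 also: 0% = DMSO and 100% = positive control compound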). The note with it: Parkin promoter NanoLuc reporter cells, luminescence, percent of positive control, DMSO as zero; series mostly up to 46.1 µM. The essentials:
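Neuronal cells with a Parkin promoter-driven FLuc/NLuc coincidence reporter were treated 24 h at 37 C in 7-point dose response (LOPAC). NLuc luminescence read after FLuc; signals normalized to DMSO and positive control (100%).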

Assay [17] is described as follows: qHTS for Activators of Parkin Expression: LOPAC Validation Assay (FLuc Reporter) (AID 720573;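 also: 0% = DMSO and 100% = positive control compounds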). The note with it: Cell line, PRKN promoter firefly luciferase reporter; series mostly up to 46.1 µM. The essentials: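 A neuronal cell line harbouring FLuc and NLuc reporters behind the Parkin promoter was exposed to compounds for 24 h. Firefly luciferase signal, measured after 10 min with detection reagent, was scaled to DMSO and positive-control wells.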

For assay [18], the target named is T1, Hexokinase-4 (Homo sapiens) + Glucokinase regulatory protein (Homo sapiens) (UniProt P35557+Q14397). Description: qHTS assay for inhibitors of recombinant human GCK-GKRP interaction: Diaphorase-coupled assay (AID 743205). The note with it: G6PDH/diaphorase resorufin fluorescence; series mostly up to 57.5 µM. The essentials:
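Inhibitors of the GCK–GKRP complex relieve GKRP suppression of GCK, detected through a G6PDH–diaphorase cascade reducing resazurin. Human GST-GCK and FLAG-GKRP are used at 10 nM with 5 mM glucose and 0.4 mM ATP.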

The target in assay [19] is T1, Hexokinase-4 (Homo sapiens) + Glucokinase regulatory protein (Homo sapiens). The assay is described as follows: qHTS assay for inhibitors of recombinant human GCK-GKRP interaction: ADP-Glo assay (AID 743206).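 Also: plate controls were DMSO plus enzyme for no effect and no enzyme for full effect.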 The note with it: ADP-Glo luminescence, 60 min, 0% = vehicle-only wells with enzyme present; series mostly up to 76.9 µM. The essentials: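 GST-GCK and FLAG-GKRP (15 nM each in the dispensed mix, with 2 uM S6P) react with 0.4 mM ATP and 5 mM glucose (final) in Hepes pH 7.6 for 60 min at room temperature. ADP is measured by ADP-Glo luminescence.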

Assay [20] shares this target. The assay is described as follows: qHTS assay for inhibitors of recombinant human GCK-GKRP interaction: HTRF assay (AID 743207).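 Also: 0% = DMSO with GCK present and -100% = DMSO wells lacking GCK.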 The note with it: recombinant GCK-GKRP HTRF binding, 60 min, with sorbitol-6-phosphate; series mostly up to 57.5 µM. Summed up:
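Steps: dispense GCK–GKRP complex (5 nM each, GST- and FLAG-tagged) with 2 uM S6P; pin in compounds; add XL665/Eu-cryptate-labelled antibodies; incubate 60 min at room temperature; read time-resolved FRET at 665 and 615 nm.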

T1 sequence (P35557 whole entry, looked up): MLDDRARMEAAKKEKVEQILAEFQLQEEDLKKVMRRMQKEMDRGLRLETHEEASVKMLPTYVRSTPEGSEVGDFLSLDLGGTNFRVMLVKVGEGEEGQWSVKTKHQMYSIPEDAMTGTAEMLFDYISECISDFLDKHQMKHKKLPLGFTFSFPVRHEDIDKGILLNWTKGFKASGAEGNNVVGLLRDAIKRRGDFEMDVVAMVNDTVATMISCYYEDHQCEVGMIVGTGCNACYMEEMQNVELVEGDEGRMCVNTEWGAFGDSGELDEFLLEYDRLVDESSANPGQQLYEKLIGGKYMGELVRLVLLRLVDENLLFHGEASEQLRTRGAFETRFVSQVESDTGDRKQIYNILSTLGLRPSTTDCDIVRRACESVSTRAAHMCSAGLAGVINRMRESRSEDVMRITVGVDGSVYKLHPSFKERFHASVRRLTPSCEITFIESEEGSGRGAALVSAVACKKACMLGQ
T1 sequence (Q14397 whole entry, looked up): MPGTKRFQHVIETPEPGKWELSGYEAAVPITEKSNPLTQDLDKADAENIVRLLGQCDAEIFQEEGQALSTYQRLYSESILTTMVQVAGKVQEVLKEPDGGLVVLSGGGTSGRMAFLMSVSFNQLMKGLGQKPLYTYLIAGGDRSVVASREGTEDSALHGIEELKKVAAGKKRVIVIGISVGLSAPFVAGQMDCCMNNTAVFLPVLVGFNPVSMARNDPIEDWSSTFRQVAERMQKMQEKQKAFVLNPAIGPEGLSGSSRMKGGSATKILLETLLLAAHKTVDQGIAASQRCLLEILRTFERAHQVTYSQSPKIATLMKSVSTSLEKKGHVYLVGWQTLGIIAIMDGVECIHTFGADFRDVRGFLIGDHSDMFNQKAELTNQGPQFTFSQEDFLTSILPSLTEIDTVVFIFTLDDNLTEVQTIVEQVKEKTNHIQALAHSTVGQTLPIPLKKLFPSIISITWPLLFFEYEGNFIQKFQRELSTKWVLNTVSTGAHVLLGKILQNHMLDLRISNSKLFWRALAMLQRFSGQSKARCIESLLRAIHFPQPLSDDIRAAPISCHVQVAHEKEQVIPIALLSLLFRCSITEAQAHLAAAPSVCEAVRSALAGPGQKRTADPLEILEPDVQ
Peroxisome proliferator-activated receptor alpha (Homo sapiens), sequence (Q07869 whole entry, looked up, the tested form may be a part): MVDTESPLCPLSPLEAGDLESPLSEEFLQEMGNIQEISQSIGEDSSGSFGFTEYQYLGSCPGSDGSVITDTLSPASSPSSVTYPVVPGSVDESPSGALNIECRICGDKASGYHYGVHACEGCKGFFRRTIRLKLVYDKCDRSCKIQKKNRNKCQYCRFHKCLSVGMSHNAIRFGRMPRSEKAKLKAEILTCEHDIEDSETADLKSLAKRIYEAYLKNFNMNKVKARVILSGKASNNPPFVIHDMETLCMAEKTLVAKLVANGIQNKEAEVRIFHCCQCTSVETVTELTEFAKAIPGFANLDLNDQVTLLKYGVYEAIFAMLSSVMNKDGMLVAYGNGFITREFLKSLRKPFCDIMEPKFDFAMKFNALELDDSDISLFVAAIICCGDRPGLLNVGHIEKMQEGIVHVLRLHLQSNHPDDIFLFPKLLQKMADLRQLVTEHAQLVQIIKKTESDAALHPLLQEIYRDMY
Tyrosine-protein kinase Yes (Homo sapiens), sequence (P07947 whole entry, looked up): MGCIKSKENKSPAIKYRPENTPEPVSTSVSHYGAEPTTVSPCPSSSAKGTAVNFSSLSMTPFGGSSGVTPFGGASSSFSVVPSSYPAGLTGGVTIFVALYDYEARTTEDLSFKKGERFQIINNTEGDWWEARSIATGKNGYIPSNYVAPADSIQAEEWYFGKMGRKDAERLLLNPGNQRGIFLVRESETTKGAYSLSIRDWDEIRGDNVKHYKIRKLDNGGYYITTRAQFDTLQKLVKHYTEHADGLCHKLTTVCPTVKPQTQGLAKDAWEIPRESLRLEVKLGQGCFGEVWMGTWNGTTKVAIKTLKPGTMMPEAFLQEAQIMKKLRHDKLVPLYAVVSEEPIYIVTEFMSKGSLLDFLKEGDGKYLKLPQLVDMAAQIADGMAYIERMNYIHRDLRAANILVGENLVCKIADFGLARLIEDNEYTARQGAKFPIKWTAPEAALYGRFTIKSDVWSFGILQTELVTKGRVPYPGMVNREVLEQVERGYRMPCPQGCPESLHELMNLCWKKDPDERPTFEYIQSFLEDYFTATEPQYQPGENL
Nuclear receptor ROR-gamma (Homo sapiens), sequence (P51449 whole entry, looked up): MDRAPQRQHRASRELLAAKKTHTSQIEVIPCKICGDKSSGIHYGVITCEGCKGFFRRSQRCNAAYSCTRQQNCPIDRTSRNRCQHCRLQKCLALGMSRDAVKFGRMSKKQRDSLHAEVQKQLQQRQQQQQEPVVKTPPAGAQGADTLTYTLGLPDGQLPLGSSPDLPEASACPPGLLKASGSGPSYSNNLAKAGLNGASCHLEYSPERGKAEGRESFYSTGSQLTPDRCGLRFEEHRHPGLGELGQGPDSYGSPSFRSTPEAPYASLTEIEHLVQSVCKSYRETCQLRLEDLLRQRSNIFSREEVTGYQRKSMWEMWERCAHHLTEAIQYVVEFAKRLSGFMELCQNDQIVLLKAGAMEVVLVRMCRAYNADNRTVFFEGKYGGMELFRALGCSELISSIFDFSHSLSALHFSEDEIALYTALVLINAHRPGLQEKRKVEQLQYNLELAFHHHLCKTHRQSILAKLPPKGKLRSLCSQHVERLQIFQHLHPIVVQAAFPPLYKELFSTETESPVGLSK
Arylsulfatase A (Homo sapiens), sequence (P15289 whole entry, looked up): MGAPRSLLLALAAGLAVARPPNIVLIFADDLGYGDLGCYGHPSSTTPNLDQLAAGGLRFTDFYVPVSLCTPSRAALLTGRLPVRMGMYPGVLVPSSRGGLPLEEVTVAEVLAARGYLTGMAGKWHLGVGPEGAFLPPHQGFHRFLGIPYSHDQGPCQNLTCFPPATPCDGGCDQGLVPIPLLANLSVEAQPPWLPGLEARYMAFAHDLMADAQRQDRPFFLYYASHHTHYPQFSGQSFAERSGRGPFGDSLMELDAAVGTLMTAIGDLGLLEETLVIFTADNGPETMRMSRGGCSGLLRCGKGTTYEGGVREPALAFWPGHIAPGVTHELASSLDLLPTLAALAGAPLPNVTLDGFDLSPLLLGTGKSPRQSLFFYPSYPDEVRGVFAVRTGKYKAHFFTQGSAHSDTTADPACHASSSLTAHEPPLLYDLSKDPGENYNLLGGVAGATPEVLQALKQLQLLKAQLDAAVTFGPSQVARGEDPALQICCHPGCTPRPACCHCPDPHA

In the case of `CCc1nc(N)nc(N)c1-c1ccc(Cl)cc1`, the max response was -1.61% (inactive) and -1.39% (inactive) in [1]; 14.3% (inactive) in [5]. In addition, in assay [2], the Potency entry is “inactive”. Besides, the result in assay [3] was inactive. Moreover, the Potency is 11.2 µM (active) in assay [4]; 10 µM (active) and 12.6 µM (active) in [6]; 28.2 µM (active) in [7]. Moreover, the remaining parasite growth % (stronger effect = lower value) in assay [8] is -1.1%. The activity, percent of control in assay [9] came to 90.3%. For the same compound, the remaining proliferation (% of control), lower = more inhibition in [10] was determined as 3.84%. This compound showed a parasite growth, % of DMSO control in assay [11] of 30.2%.
As for `CCN(CCO)CCCC(C)Nc1ccnc2cc(Cl)ccc12` (stereo not drawn), the Potency entry in assay [12] is “inactive”. The max response in assay [5] was -15.7% (inactive). Moreover, the remaining parasite growth % (stronger effect = lower value) in assay [8] was 0.834% and 0.742%. Further, the activity, percent of control in assay [9] is 105% and 9.47%. For the same compound, the remaining proliferation (% of control), lower = more inhibition in [10] was 1.3% and -0.152%. In assay [11], this compound registered a parasite growth, % of DMSO control of 20.1%.
Consider `Cc1cccc(-c2[nH]ncc2-c2ccc3ncccc3n2)n1`, for which the Potency in [12] is 2.92 µM (active) and 2.23 µM (active). The max response in [5] is -4.01% (inactive). For the same compound, the remaining parasite growth % (stronger effect = lower value) in assay [8] came to 92.9% [at 57.5 µM]. In [9], the activity, percent of control came to 107% [at 57.5 µM]. Also, in assay [10], the remaining proliferation (% of control), lower = more inhibition was found to be 89.3% [at 57.5 µM]. The parasite growth, % of DMSO control in [11] was determined as 74.7%.
For `CCCc1cc(=O)[nH]c(=S)[nH]1`, the max response in assay [1] was -4.59% (inactive) and -0.354% (inactive); in [4], -7.93% (inactive) and 7.26% (inactive); in assay [5] it was 1.36% (inactive); in assay [6] it was -1.41% (inactive) and 0.952% (inactive). The compound was classed as inactive in [13] and in assay [3]. The Potency entry in [2] and in assay [7] was “inactive” each time. Besides, in assay [11], the parasite growth, % of DMSO control stood at 95.4%.
For the compound `NS(=O)(=O)c1cc(C(=O)O)c(NCc2ccco2)cc1Cl`, the result in assay [13] and in assay [3] was inactive. In addition, the Potency result in assay [12], in assay [2] and in assay [7] was “inactive” each time. Besides, the max response in assay [4] is 0.113% (inactive) and -9.05% (inactive); in assay [5] it was 3.33% (inactive); in assay [6], 5.51% (inactive) and -8.33% (inactive). In assay [11], this compound returned a parasite growth, % of DMSO control of 58.2%.
Turning to `O=C(O)c1cccnc1Nc1cccc(C(F)(F)F)c1`, the Potency entry in assay [14] and in assay [17] was “inactive” throughout. The compound was classed as inactive in [15], in assay [16], in assay [18], in [19] and in [20]. Also, the max response in assay [5] was -9.57% (inactive) and 27.4% (inactive). Besides, in assay [11], the parasite growth, % of DMSO control was 83.9%.
Turning to `CC1(C)NC(=O)N(c2ccc([N+](=O)[O-])c(C(F)(F)F)c2)C1=O`, the max response in assay [1] was -2.93% (inactive); in assay [4], -27.8% (inactive); in [5], 12.7% (inactive) and -11.2% (inactive); in assay [6], -18.9% (inactive). The call in assay [15], in assay [16], in assay [18], in [19] and in assay [20] was inactive. Besides, the Potency entry in [17], in assay [2] and in assay [7] was “inactive” each time. This compound gave a parasite growth, % of DMSO control in assay [11] of 83.6%.
For `COc1c2occc2cc2ccc(=O)oc12`, the max response in assay [1] was -3.1% (inactive) and -0.368% (inactive); in [4] it was -6.22% (inactive) and 0.264% (inactive); in assay [5], 12.3% (inactive); in [6] it was 1.56% (inactive) and -7.55% (inactive). Besides, in assay [7], the Potency entry is “inactive”.
